Data reported in the supplement of paper PMC12645437, “Orthogonal IMiD-Degron Pairs Induce Selective Protein Degradation in Cells” (ACS Chemical Biology, 2025).
The full ranking holds about 8,300 sequences; the median of “log2 fold change of degron read counts, EGFP-low vs EGFP+ sorted cells (limma voom), compound-induced degradation” is about -1.1, and the highest 2% start at about 3.2. Shown is part of a subset that was picked to be rich in the highest values.

T1: CRBN, Q96SW2
T1 chain: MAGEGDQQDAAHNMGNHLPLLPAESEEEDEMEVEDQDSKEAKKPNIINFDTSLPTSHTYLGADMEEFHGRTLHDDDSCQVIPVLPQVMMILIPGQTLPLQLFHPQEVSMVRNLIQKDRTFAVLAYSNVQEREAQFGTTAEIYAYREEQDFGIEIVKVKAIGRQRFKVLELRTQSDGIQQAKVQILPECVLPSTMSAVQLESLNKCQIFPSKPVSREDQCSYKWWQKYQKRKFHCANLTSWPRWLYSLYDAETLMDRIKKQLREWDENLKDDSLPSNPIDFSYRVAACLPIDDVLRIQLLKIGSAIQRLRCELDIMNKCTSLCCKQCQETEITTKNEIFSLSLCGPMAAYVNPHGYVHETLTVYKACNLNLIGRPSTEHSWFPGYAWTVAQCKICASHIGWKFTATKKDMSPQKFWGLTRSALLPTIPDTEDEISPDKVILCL


Biological target: T1, CRBN, Q96SW2
Assay: log2 fold change of degron read counts, EGFP-low vs EGFP+ sorted cells (limma voom), compound-induced degradation; higher = more compound-induced degradation of the degron-EGFP fusion; degrons are variants of IKZF1/3 zinc finger 2; compound dose not given here
Details: Jurkat, 18 h
[1] = compound: compound 19 (5-tert-butyl-thalidomide)
[2] = compound: compound 22 (5-morpholino-thalidomide)
[3] = compound: compound 33 (diphenyl IMiD analogue)
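Further: pooled lentiviral library of zinc finger degron-EGFP fusions in mCherry-positive Jurkat cells, FACS-sorted after compound exposure, with degron abundance counted by next-generation sequencing.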

Row | Sequence | log2 fold change of degron read counts [1] | log2 fold change of degron read counts [2] | log2 fold change of degron read counts [3] | log2 fold change of degron read counts (compound: thalidomide)
1 | LMCEICGFLCTQKGNLLRHIKL [46L_47M_49E_50I_52G_53F_54L_55C_67L_, Q9UKT9] | -1.21 | -1.08 | 0.82 | 0.189
2 | LGCEICGFFCTQKGNLLRHIKL [46L_47G_49E_50I_52G_53F_54F_55C_67L_, Q9UKT9] | 1.15 | 0.461 | 0.628 | 0.198
3 | FICEQCGAEFTQKGNLLRHIKL [46F_47I_49E_50Q_52G_53A_54E_55F_67L_, Q9UKT9] | -2.28 | -1.92 | -1.09 | -0.382
4 | FMCSVCGHPFTQKGNLLRHIKL [46F_47M_49S_50V_52G_53H_54P_55F_67L_, Q9UKT9] | -2.27 | -1.78 | -1.3 | -1.51
5 | LLCNQCGFMCTQKGNLLRHIKL [46L_47L_49N_50Q_52G_53F_54M_55C_67L_, Q9UKT9] | -1.85 | -1.98 | -1.61 | -1.33
6 | FYCDQCGAYFTQKGNLLRHIKL [46F_47Y_49D_50Q_52G_53A_54Y_55F_67L_, Q9UKT9] | -0.745 | -1.31 | -1.38 | -2.23
7 | FDCNQCGHQFTQKGNLLRHIKL [46F_47D_49N_50Q_52G_53H_54Q_55F_67L_, Q9UKT9] | -2.63 | -3.11 | -2.64 | -2.65
8 | FVCEICGAHFTQKGNLLRHIKL [46F_47V_49E_50I_52G_53A_54H_55F_67L_, Q9UKT9] | 0.302 | 1.59 | 1.49 | 1.95
9 | FDCEICGAHFTQKGNLLRHIKL [46F_47D_49E_50I_52G_53A_54H_55F_67L_, Q9UKT9] | 3.28 | 0.822 | -0.326 | 1.02
10 | FSCEICGAHFTQKGNLLRHIKL [46F_47S_49E_50I_52G_53A_54H_55F_67L_, Q9UKT9] | 2.47 | 0.831 | 0.776 | 0.206
11 | FVCEICGRHFTQKGNLLRHIKL [46F_47V_49E_50I_52G_53R_54H_55F_67L_, Q9UKT9] | -2.45 | -1.78 | -2.13 | -0.209
12 | FTCEICGHLFTQKGNLLRHIKL [46F_47T_49E_50I_52G_53H_54L_55F_67L_, Q9UKT9] | -2.72 | -3.75 | -2.61 | -2.41
13 | FYCPICGHCFTQKGNLLRHIKL [46F_47Y_49P_50I_52G_53H_54C_55F_67L_, Q9UKT9] | -1.24 | -1.33 | -0.382 | -1.61
14 | FECPVCGANFTQKGNLLRHIKL [46F_47E_49P_50V_52G_53A_54N_55F_67L_, Q9UKT9] | -0.535 | -0.523 | 2.7 | 3.16
15 | FSCPVCGANFTQKGNLLRHIKL [46F_47S_49P_50V_52G_53A_54N_55F_67L_, Q9UKT9] | 1.92 | 1.29 | 1.78 | 0.865
16 | FYCPVCGANFTQKGNLLRHIKL [46F_47Y_49P_50V_52G_53A_54N_55F_67L_, Q9UKT9] | 2.82 | 3.69 | 2.32 | 1.3
17 | FYCNICGANFTQKGNLLRHIKL [46F_47Y_49N_50I_52G_53A_54N_55F_67L_, Q9UKT9] | 1.69 | 2.89 | 1.33 | 0.00754
18 | FWCNICGANFTQKGNLLRHIKL [46F_47W_49N_50I_52G_53A_54N_55F_67L_, Q9UKT9] | 2.27 | 3.62 | 1.88 | 0.44
19 | FNCPVCGANFTQKGNLLRHIKL [46F_47N_49P_50V_52G_53A_54N_55F_67L_, Q9UKT9] | 1.79 | 0.637 | 0.771 | 0.306
20 | FQCPVCGANFTQKGNLLRHIKL [46F_47Q_49P_50V_52G_53A_54N_55F_67L_, Q9UKT9] | 0.19 | 2.02 | 1.9 | 3.48
21 | FVCPVCGANFTQKGNLLRHIKL [46F_47V_49P_50V_52G_53A_54N_55F_67L_, Q9UKT9] | -0.407 | 2.43 | 1.69 | 2.77
22 | FWCPVCGANFTQKGNLLRHIKL [46F_47W_49P_50V_52G_53A_54N_55F_67L_, Q9UKT9] | 3.05 | 3.85 | 2.12 | 1.69
23 | FLCPVCGANFTQKGNLLRHIKL [46F_47L_49P_50V_52G_53A_54N_55F_67L_, Q9UKT9] | -0.132 | 0.243 | 1.67 | 1.54
24 | FMCPVCGANFTQKGNLLRHIKL [46F_47M_49P_50V_52G_53A_54N_55F_67L_, Q9UKT9] | -0.564 | 1.22 | 2.92 | 1.69
25 | FECNICGANFTQKGNLLRHIKL [46F_47E_49N_50I_52G_53A_54N_55F_67L_, Q9UKT9] | -1.93 | -1.27 | 1.75 | 2.22
26 | FKCDVCGADFTQKGNLLRHIKL [46F_47K_49D_50V_52G_53A_54D_55F_67L_, Q9UKT9] | -2.97 | -3.35 | -3.54 | -2.81
27 | FFCEICGRYFTQKGNLLRHIKL [46F_47F_49E_50I_52G_53R_54Y_55F_67L_, Q9UKT9] | 0.941 | 0.578 | -0.864 | -0.888
28 | FKCNQCGRGFTQKGNLLRHIKL [46F_47K_49N_50Q_52G_53R_54G_55F_67L_, Q9UKT9] | -2.31 | -2.82 | -2.99 | -2.64
